Measured values from PubChem BioAssay (NCI).
This is part of a sample that, as a whole, favours compounds with a hit. Of some 79,000 tested, about 15% had one in any assay. Unmarked numbers belong to inactive results. Rule as the data show it: active = growth inhibition above about 70%; inactive = the rest.

assay: NCI Yeast Anticancer Drug Screen. Data for the bub3 strain (AID 167); conditions: S. cerevisiae bub3 mutant strain, at 50.0 µM, active compounds read high
Summary of the method: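 Readout: yeast growth inhibition, expressed relative to vehicle-only wells. The test organism is a mutant strain from a panel with lesions in DNA repair or checkpoint genes.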

Structure (SMILES)	growth inhibition
C=C(C)CN(Cc1ccccc1)C1CCCCCCC1	1.35%
CCN(CC)CCOC(=O)Cc1cccc2c(=O)cc(-c3ccc(OC)cc3)oc12	-10.2%
CCOC(=O)c1ccc(NCCCc2c(C)nc(N)[nH]c2=O)cc1	34.6%
O=C(CC1=NC2NN(c3ccccc3)C(=O)C2=C1CC(=O)C(c1ccccc1)c1ccccc1)C(c1ccccc1)c1ccccc1 (stereo not given)	10.8%
CCN1CC(O)c2cc(N=NC(N)=O)c(O)cc21 (stereo not given)	3.85%
Cc1cc(=O)c2cc(Cc3ccc(N)cc3)ccc2[nH]1	-3.45%
O=C1C(Cl)N(c2c(Cl)cccc2Cl)C1c1c[nH]c2ccccc12 (stereo not given)	-20.9%
COc1ccc(-n2c(=O)c(N=Nc3ccccc3)c(O)n(-c3ccccc3OC)c2=S)cc1	8.95%
CC(C)C(=O)CC(c1ccc(Cl)cc1)N1N=C(C(C)C)CC1c1ccc(Cl)cc1 (stereo not given)	40%
CCOC(=O)C(C#N)C(=O)c1ccccc1-c1ccccc1[N+](=O)[O-] (stereo not given)	-13.2%
O=C(C[n+]1ccncc1)c1ccc2c(c1)CCCC2	46.1%
CN(C)Cc1ccc2ccccc2c1CC(O)(c1ccccc1)c1ccccc1	0.85%
CCC(=O)N1NC(=O)C(CC)(CC)C1=O	-2.3%
CC1=NN(c2ccccc2)C(=O)/C1=C1\SC(c2ccccc2)(c2ccccc2)c2ccccc21	23.2%
CC(C)(C)n1nnnc1N	11.1%
O=Cc1ccc(OCc2cccc([N+](=O)[O-])c2)cc1	31.4%
Cc1ccc(Cl)cc1N	0.85%
CC1(C)CC(Nc2ccc(Nc3ccccc3)cc2)CC(C)(C)N1	-2.1%
COC1OC2COc3ccccc3OC2C2C1N2C(N)=S (stereo not given)	19.4%
CCN(c1ccccc1C(=O)O)S(=O)(=O)c1ccc(C)cc1	22%

Structure (SMILES)	growth inhibition
c1ccc(SC(Sc2ccccc2)=C2CCC2)cc1	18%
NC(CSS(=O)(=O)c1ccccc1)C(=O)O (stereo not given)	-10.6%
COc1cccc(NC(=O)CC(=O)N2N=C(N(CCC#N)c3ccc(Cl)cc3)CC2c2ccccc2)c1 (stereo not given)	-0.15%
CCOC(=O)C1CN(C2CCCCC2)CCC1=O (stereo not given)	1.4%
CCC12OC3(CC)C4C(=O)OC1C1(CC)OC4(CC)C3C(=O)OC21	0.8%
NC(=O)CCn1ccc2ccccc21	5%
Clc1cccc(CC(Br)Br)c1	-4.65%
CSc1ccc(C2OC(=O)c3ccccc32)c2ccccc12 (stereo not given)	-14.8%
COc1cc(C2C3=C(COC3=O)OC(C)(C)Oc3cc4c(cc32)OCO4)cc(OC)c1O (stereo not given)	-27.1%
CCCCNC(=O)Nc1cc(C)ccc1C	8.2%
O=[N+]([O-])c1ccc(O)c(O)c1	5.6%
CC1(c2ccco2)CCC(=O)CC1=O (stereo not given)	-12.9%
COc1cc(C(c2cc3c(cc2OC(C)=O)OCO3)C(C(C)=O)C(C)=O)cc(OC)c1OC (stereo not given)	4.35%
COc1ccc(CCCNC(=O)c2cc(OC)c(OC)cc2CCO)cc1OC	-31.2%
Cc1[nH]c2ccccc2c1C1=CC(=O)N(c2ccccc2)C1=O	-4.7%
CC(C)C1C(O)C23CCC4C(C)(CO)CCCC4(C)C2CC13 (stereo not given)	-24.1%
O=C(O)c1c[n+]([O-])ccc1Cl	-8.2%
Cc1ccc([N+](=O)[O-])cc1N1CCNC1=O	9%
CC(=O)Nc1c(C(=N)C#N)ncn1CCO	-3.65%
COC(=O)C1=C(C)C=C(N2CCOCC2)C(C(=O)OC)C1c1ccccc1 (stereo not given)	-1.55%

assay: NCI Yeast Anticancer Drug Screen. Data for the mlh1 rad18 strain (AID 175); conditions: S. cerevisiae mlh1 rad18 strain growth inhibition; at 50.0 µM; active compounds read high
Summary of the method: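 A repair-deficient yeast strain is exposed to test compound, and growth is scored relative to vehicle-treated controls.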

Structure (SMILES)	growth inhibition
C=C(C)CN(Cc1ccccc1)C1CCCCCCC1	-17.6%
CCN(CC)CCOC(=O)Cc1cccc2c(=O)cc(-c3ccc(OC)cc3)oc12	-45.4%
CCOC(=O)c1ccc(NCCCc2c(C)nc(N)[nH]c2=O)cc1	-2.85%
O=C(CC1=NC2NN(c3ccccc3)C(=O)C2=C1CC(=O)C(c1ccccc1)c1ccccc1)C(c1ccccc1)c1ccccc1 (stereo not given)	48.5%
CCN1CC(O)c2cc(N=NC(N)=O)c(O)cc21 (stereo not given)	23%
Cc1cc(=O)c2cc(Cc3ccc(N)cc3)ccc2[nH]1	0.65%
O=C1C(Cl)N(c2c(Cl)cccc2Cl)C1c1c[nH]c2ccccc12 (stereo not given)	-41.8%
COc1ccc(-n2c(=O)c(N=Nc3ccccc3)c(O)n(-c3ccccc3OC)c2=S)cc1	15.3%
CC(C)C(=O)CC(c1ccc(Cl)cc1)N1N=C(C(C)C)CC1c1ccc(Cl)cc1 (stereo not given)	14.4%
CCOC(=O)C(C#N)C(=O)c1ccccc1-c1ccccc1[N+](=O)[O-] (stereo not given)	5%
O=C(C[n+]1ccncc1)c1ccc2c(c1)CCCC2	20.5%
CN(C)Cc1ccc2ccccc2c1CC(O)(c1ccccc1)c1ccccc1	7.35%
CCC(=O)N1NC(=O)C(CC)(CC)C1=O	-35.6%
CC1=NN(c2ccccc2)C(=O)/C1=C1\SC(c2ccccc2)(c2ccccc2)c2ccccc21	-30.4%
CC(C)(C)n1nnnc1N	-20.9%
O=Cc1ccc(OCc2cccc([N+](=O)[O-])c2)cc1	47%
Cc1ccc(Cl)cc1N	18.8%
CC1(C)CC(Nc2ccc(Nc3ccccc3)cc2)CC(C)(C)N1	-19.8%
COC1OC2COc3ccccc3OC2C2C1N2C(N)=S (stereo not given)	12.9%
CCN(c1ccccc1C(=O)O)S(=O)(=O)c1ccc(C)cc1	11.9%

Structure (SMILES)	growth inhibition
c1ccc(SC(Sc2ccccc2)=C2CCC2)cc1	-6.35%
NC(CSS(=O)(=O)c1ccccc1)C(=O)O (stereo not given)	0.3%
COc1cccc(NC(=O)CC(=O)N2N=C(N(CCC#N)c3ccc(Cl)cc3)CC2c2ccccc2)c1 (stereo not given)	-0.75%
CCOC(=O)C1CN(C2CCCCC2)CCC1=O (stereo not given)	-24.4%
CCC12OC3(CC)C4C(=O)OC1C1(CC)OC4(CC)C3C(=O)OC21	13.3%
NC(=O)CCn1ccc2ccccc21	-0.85%
Clc1cccc(CC(Br)Br)c1	14.5%
CSc1ccc(C2OC(=O)c3ccccc32)c2ccccc12 (stereo not given)	5.1%
COc1cc(C2C3=C(COC3=O)OC(C)(C)Oc3cc4c(cc32)OCO4)cc(OC)c1O (stereo not given)	0%
CCCCNC(=O)Nc1cc(C)ccc1C	2.1%
O=[N+]([O-])c1ccc(O)c(O)c1	-6.85%
CC1(c2ccco2)CCC(=O)CC1=O (stereo not given)	1.1%
COc1cc(C(c2cc3c(cc2OC(C)=O)OCO3)C(C(C)=O)C(C)=O)cc(OC)c1OC (stereo not given)	-1.8%
COc1ccc(CCCNC(=O)c2cc(OC)c(OC)cc2CCO)cc1OC	-11.8%
Cc1[nH]c2ccccc2c1C1=CC(=O)N(c2ccccc2)C1=O	-7.9%
CC(C)C1C(O)C23CCC4C(C)(CO)CCCC4(C)C2CC13 (stereo not given)	-8.75%
O=C(O)c1c[n+]([O-])ccc1Cl	27.1%
Cc1ccc([N+](=O)[O-])cc1N1CCNC1=O	-21.9%
CC(=O)Nc1c(C(=N)C#N)ncn1CCO	5.5%
COC(=O)C1=C(C)C=C(N2CCOCC2)C(C(=O)OC)C1c1ccccc1 (stereo not given)	9%
